{"source": "paper PMC4552634", "about": "“A New Set of Chemical Starting Points with Plasmodium falciparum Transmission-Blocking Potential for Antimalarial Drug Discovery” (PLoS ONE, 2015)", "note": "The campaign covered roughly 13,000 compounds. About 3,200 (25%) showed an effect of 50% or more. Some of the results follow.", "data": [{"tested_on": "P. falciparum stage V gametocytes", "parameters": "BacTiter-Glo ATP luminescence viability of purified stage V gametocytes in 384-well plates, per cent inhibition versus DMSO", "details": "48 h, 5 µM; inhibitor", "units": {"% Inhibition": "%"}, "values": [{"smiles": "Oc1c(Cl)cc(-c2ccccc2)cc1CNC1CCCCC1", "note": "[TCMDC-137170]", "% Inhibition": -21.36}, {"smiles": "CC(=O)c1c(CC(=O)O)c2ccccc2n1O", "note": "[TCMDC-131414]", "% Inhibition": 58.24}, {"smiles": "CC1CCN(Cc2c(O)ccc3c(CN4CCC(C)CC4)c(O)ccc23)CC1", "note": "[TCMDC-137584]", "% Inhibition": -14.01}, {"smiles": "Cc1nnsc1C(=O)Nc1ccc(-c2cccc(-c3nc4c(C)cccc4[nH]3)c2)cc1", "note": "[TCMDC-137087]", "% Inhibition": 78.56}, {"smiles": "COc1cc(Nc2nccc(N3CCC(NC(=O)c4cccc(C#N)c4)C3)n2)cc(OC)c1OC", "note": "(centres unmarked) [TCMDC-133620]", "% Inhibition": 1.02}, {"smiles": "NCc1ccc(-c2ccccc2CN(C(=O)Nc2ccccc2)C2CCN(Cc3ccccc3)CC2)cc1", "note": "[TCMDC-140577]", "% Inhibition": 94.87}, {"smiles": "C=CC[C@H](C[C@H](O)[C@H](Cc1ccccc1)NC(=O)c1nn(-c2ccccc2)nc1C)C(=O)NC1CCCCC1", "note": "[TCMDC-141422]", "% Inhibition": -47.48}, {"smiles": "O=C(Cc1ccc(NC(=O)c2ccc(O)c(-c3cccc([N+](=O)[O-])c3)c2)cc1)NCCN1CCCCC1", "note": "[TCMDC-140797]", "% Inhibition": 2.849}, {"smiles": "COc1ccc2ncc(F)c(CCN3C4CCC3CC(NCc3ccc5c(c3)OCCO5)C4)c2n1", "note": "(centres unmarked) [TCMDC-135638]", "% Inhibition": 37.56}, {"smiles": "COc1cc(CNC[C@@H](O)[C@H](Cc2ccccc2)NC(=O)c2cc(OC(C)C)cc(N3CCCCS3(=O)=O)c2)cc(OC)c1", "note": "[TCMDC-134525]", "% Inhibition": 23.04}, {"smiles": "CC(CN(C)C)Oc1ccc2[nH]c(-c3cccc(OCc4ccccc4)c3)nc2c1C#N", "note": "(centres unmarked) [TCMDC-133767]", "% Inhibition": 6.337}, {"smiles": "O=C(Cn1c(CCc2cccc(F)c2F)cc(=O)c2cccnc21)N(CCn1ccnc1)Cc1ccc(-c2ccc(C(F)(F)F)cc2)cc1", "note": "[TCMDC-141474]", "% Inhibition": 11.29}, {"smiles": "COc1ccc2c(OC)c(CNCCCCCCNCc3ccc4cc(OC)ccc4c3OC)ccc2c1", "note": "[TCMDC-137953]", "% Inhibition": 105.9}, {"smiles": "CCCCCC(NCCCC)c1ccc(OCCOc2ccc(C(CCCCC)NCCCC)cc2)cc1", "note": "(stereo not drawn) [TCMDC-137613]", "% Inhibition": 107.4}, {"smiles": "COc1ccc(-c2csc(C(=O)NC3CCC(N4CCC(c5ccccc5C)CC4)CC3)c2)cc1", "note": "(centres unmarked) [TCMDC-134109]", "% Inhibition": 30.06}, {"smiles": "COc1ccc2cc(C(c3nnnn3CC3CCCO3)N3CCc4ccccc43)c(=O)[nH]c2c1", "note": "(centres unmarked) [TCMDC-123534]", "% Inhibition": 43.68}, {"smiles": "O=S1(=O)NCc2ccc(Nc3nccc(Nc4ccc5c(cnn5Cc5ccccc5)c4)n3)cc21", "note": "[TCMDC-138840]", "% Inhibition": -68.79}, {"smiles": "O=C(Nc1cc(C(F)(F)F)cc(C(F)(F)F)c1)N1CCC(CN2CCC(c3c[nH]c4ccccc34)CC2)CC1", "note": "[TCMDC-140192]", "% Inhibition": -4.081}, {"smiles": "O=C(Nc1cccc(-c2ccc(-c3nc4ccc(C(F)(F)F)cc4[nH]3)cc2)c1)Nc1ccc(Cl)c(Cl)c1", "note": "[TCMDC-133274]", "% Inhibition": -18.31}, {"smiles": "O=C(CCc1ccccc1)N[C@H](Cc1c[nH]c2ccccc12)C(=O)N1CCC(NCc2ccc3c(c2)Cc2ccccc2-3)CC1", "note": "[TCMDC-135353]", "% Inhibition": 27.37}, {"smiles": "NC(=O)c1cccc(Nc2nccc(Nc3ccc(Oc4cccc(Cl)c4)c(Cl)c3)n2)c1", "note": "[TCMDC-138593]", "% Inhibition": -22.97}, {"smiles": "CCCCCCCN1CC[C@@H](C[C@H](N)Cc2ccnc3ccc(OC)cc23)[C@@H](CC)C1", "note": "[TCMDC-139827]", "% Inhibition": 11.08}, {"smiles": "Cc1cc(NN=Cc2cccc(Cl)c2)c2ccccc2n1", "note": "[TCMDC-142060]", "% Inhibition": -14.77}, {"smiles": "CCc1c(C(=O)NC2CCC(N3CCC(c4ccccc4OC)CC3)CC2)[nH]c2ccc(Br)cc12", "note": "(centres unmarked) [TCMDC-133499]", "% Inhibition": -52.27}, {"smiles": "COc1ccc(-c2cnc(N)c(-c3nc4ccc(Br)cc4[nH]3)c2)cc1", "note": "[TCMDC-133074]", "% Inhibition": -6.966}, {"smiles": "COc1cc2cc(-c3nc4ccccc4[nH]3)c(N)nc2cc1OC", "note": "[TCMDC-125600]", "% Inhibition": 19.66}, {"smiles": "Cc1cc(=O)[nH]c(-n2nc(C)cc2NC(=O)C(c2ccccc2)c2ccccc2)n1", "note": "[TCMDC-124945]", "% Inhibition": 2.872}, {"smiles": "O=C(O)C1Cc2c([nH]c3ccccc23)C(c2ccc(Cl)cc2Cl)N1", "note": "(centres unmarked) [TCMDC-125815]", "% Inhibition": 25.42}, {"smiles": "CC1CCC2(CC1)NC(N)=NC(=N)N2OCCCCCCCCO", "note": "(centres unmarked) [TCMDC-131600]", "% Inhibition": 80.95}, {"smiles": "O=C(NC(=S)Nc1cc(C(F)(F)F)cc(C(F)(F)F)c1)c1ccc(Cl)cc1", "note": "[TCMDC-124077]", "% Inhibition": 25.76}, {"smiles": "COc1ccc2nccc([C@@H](O)CN3CCC(NCc4cc5ccccc5cn4)CC3)c2n1", "note": "[TCMDC-140714]", "% Inhibition": 12.93}, {"smiles": "CCCCN1CCN(CCCNc2c3ccccc3nc3ccccc23)CC1", "note": "[TCMDC-137572]", "% Inhibition": 99.41}, {"smiles": "Cc1cc(C)c(C(=O)Nc2n[nH]c3nnc(-c4cccc(F)c4F)cc23)c(C)c1", "note": "[TCMDC-141220]", "% Inhibition": 6.955}, {"smiles": "Cc1[nH]c(C)c(-c2ccc(-c3ccc(C(F)F)cc3)nc2)c(=O)c1Cl", "note": "[TCMDC-132329]", "% Inhibition": 58.86}, {"smiles": "N#Cc1ccc(NC(=NC2CCN(Cc3ccccc3)CC2)Nc2ccccc2Cl)c(O)c1", "note": "[TCMDC-140256]", "% Inhibition": -5.798}, {"smiles": "FC(F)(F)c1ccc2[nH]c(-c3ccc(-c4cccc(CN5CCC(CCN6CCCCC6)CC5)c4)cc3)nc2c1", "note": "[TCMDC-133941]", "% Inhibition": 100.4}, {"smiles": "Cc1cc(NC(=O)CCCN2CCN(c3cccc(Cl)c3Cl)CC2)ccc1N1CCN(C(C)C)CC1", "note": "[TCMDC-136696]", "% Inhibition": -18.49}, {"smiles": "CCN1CCC(N(Cc2ccc(-c3ccc(C(F)(F)F)cc3)cc2)C(=O)Cn2c(CCc3cccc(F)c3F)cc(=O)c3cn(C)nc32)CC1", "note": "[TCMDC-141156]", "% Inhibition": 59.01}, {"smiles": "O=C(Nc1cccc(CN2CCCN(CC3CCCCC3)CC2)c1)c1cc2ccccc2s1", "note": "[TCMDC-141863]", "% Inhibition": -96.88}, {"smiles": "Cc1nc(-c2nc(N3CCOCC3)ncc2-c2ccsc2)sc1C", "note": "[TCMDC-125356]", "% Inhibition": 0.6256}, {"smiles": "Cc1cccc(C)c1CNc1cccc(-c2nc(C)c(C)[nH]2)c1", "note": "[TCMDC-133434]", "% Inhibition": -88.3}, {"smiles": "Clc1ccc(Nc2nc(Nc3ccc(Cl)c(Cl)c3)nc(Sc3nc4ccccc4[nH]3)n2)cc1Cl", "note": "[TCMDC-124069]", "% Inhibition": -24.51}, {"smiles": "O=C(NC1CCN(Cc2ccc3c(c2)OCCO3)CC1)c1ccc(-c2cccc(Cl)c2)s1", "note": "[TCMDC-134338]", "% Inhibition": 2.147}, {"smiles": "Cn1cnc2c(Nc3ccncc3)nc(-c3ccc4c(c3)OCO4)nc21", "note": "[TCMDC-141274]", "% Inhibition": 36.93}, {"smiles": "CCOCc1cnc(C)nc1CNC(=O)c1c(C)[nH]c2ccc(C)cc12", "note": "[TCMDC-125780]", "% Inhibition": 11.26}, {"smiles": "CN1CCN(CCCN(Cc2ccc(-c3cccc(CNCc4ccc5c(c4)OCO5)c3)cc2)C(=O)CCC2CCCC2)CC1", "note": "[TCMDC-140751]", "% Inhibition": 61.11}, {"smiles": "CCN(CC)CCN(Cc1ccc(-c2ccc(C(F)(F)F)cc2)cc1)C(=O)Cn1c(CCc2cccc(C#N)c2)nc(=O)c2ccccc21", "note": "[TCMDC-140980]", "% Inhibition": 54.63}, {"smiles": "c1ccc(CN2CCN(c3cc(-c4cncc(-c5ccccc5)c4)nc(-c4ccccc4)n3)CC2)cc1", "note": "[TCMDC-125589]", "% Inhibition": -13.47}, {"smiles": "COc1ccc2c(=O)c(Br)c(C)[nH]c2c1", "note": "[TCMDC-137426]", "% Inhibition": 72.62}, {"smiles": "COc1ccc(NCCCNc2ccnc3ccccc23)cc1", "note": "[TCMDC-139253]", "% Inhibition": -97.14}, {"smiles": "CC1CN(Cc2ccc(-c3ccc(-c4nc5cc(F)ccc5[nH]4)cc3)cc2)CC(C)O1.O=C(O)C(F)(F)F", "note": "(centres unmarked) [TCMDC-133831]", "% Inhibition": -15.75}, {"smiles": "N=C(N)NN=CC(=O)Nc1cc([N+](=O)[O-])cc([N+](=O)[O-])c1", "note": "[TCMDC-137446]", "% Inhibition": 15.96}, {"smiles": "NC1=NC2(CCCC2)N(c2ccc(Cl)cc2)C(N)=N1", "note": "[TCMDC-137719]", "% Inhibition": 0.5076}, {"smiles": "O=C(CSc1nccn1C1CCCCC1)Nc1cc(C(F)(F)F)ccc1Cl", "note": "[TCMDC-124949]", "% Inhibition": 15.12}, {"smiles": "N#Cc1cccc(Nc2nccc(Nc3ccc(Oc4ccccc4)cc3)n2)c1", "note": "[TCMDC-138558]", "% Inhibition": -36.77}, {"smiles": "COc1cc2ccccc2cc1OCCCN1CCN(CC(c2ccc(F)cc2)N2CCN(C(C)C)CC2)CC1", "note": "(stereo not drawn) [TCMDC-135496]", "% Inhibition": 103.4}, {"smiles": "CCCCCCCN(CCCCCCC)CCNc1cc(C)nc2ccccc12", "note": "[TCMDC-137555]", "% Inhibition": 59.52}, {"smiles": "Cc1csc2nc(-c3ccccn3)nc(Nc3ccncn3)c12", "note": "[TCMDC-138927]", "% Inhibition": 119.9}, {"smiles": "N#Cc1ccc(NC(=O)Nc2ccc3c(c2)CCN(C2CCC2)CC3)cc1", "note": "[TCMDC-135861]", "% Inhibition": 25.77}, {"smiles": "Cc1ccc(CNC(=O)[C@H](CC(C)C)Nc2cc(C)nc(NCC3CCCCC3)n2)cc1", "note": "[TCMDC-134918]", "% Inhibition": -23.99}, {"smiles": "COc1ccc(CCN(C)CCOc2ccc(NC(=O)COc3ccc4sc5ccccc5c(=O)c4c3)cc2)cc1OC", "note": "[TCMDC-132111]", "% Inhibition": 31.27}, {"smiles": "CC(C)NCc1ccc(-c2cccc(CN3CCC(c4ccccc4)CC3)c2)c(C(=O)NCC2CCCCC2)c1", "note": "[TCMDC-134701]", "% Inhibition": 29.45}, {"smiles": "CCCc1cc(N2CCC(c3ccccc3)(N3CCCCC3)CC2)nc(Nc2ccc(OC)cc2)n1", "note": "[TCMDC-132389]", "% Inhibition": -43.67}, {"smiles": "NC1CCN(c2nc(NCCc3ccc(O)cc3)nc(NCc3ccccc3-c3ccc(C(F)(F)F)cc3)n2)CC1", "note": "[TCMDC-133442]", "% Inhibition": 32.82}, {"smiles": "CN(C)CCOc1ccc(NC(=O)NC(C)(C)c2nc(-c3ccc(Cl)c(O)c3)c(-c3ccncc3)[nH]2)cc1", "note": "[TCMDC-140744]", "% Inhibition": -34.41}, {"smiles": "CS(=O)(=O)c1ccc(CCNCc2ccc(-c3ccc(CN(C(=O)C4CCCC4)C4CCN(Cc5ccccc5)CC4)cc3)nc2)cc1", "note": "[TCMDC-141511]", "% Inhibition": 48.38}, {"smiles": "CCCc1nc2c(N3CCCN(C(=O)NC4CCCCC4)CC3)cccc2n1Cc1ccccn1", "note": "[TCMDC-134632]", "% Inhibition": -23.2}, {"smiles": "O=C(NC(c1ccc(Cl)cc1)c1ccc2cccnc2c1O)c1ccccc1", "note": "(centres unmarked) [TCMDC-123829]", "% Inhibition": -93.03}]}]}
